In publication PMC9911399, “Two distinct binding modes provide the RNA-binding protein RbFox with extraordinary sequence specificity”:
Changes are numbered by the printed parent chain; changes in the protein carry UniProt numbers. Over roughly 16,000 sequences, “ka relative to ugcaugu” has its median near 0.0091; the highest 2% begin near 0.032. Shown is part of a subset that was picked to be rich in the highest values.

T1: RBFOX1 RRM (Homo sapiens, UniProt Q9NWB1 109-208)
T1 sequence: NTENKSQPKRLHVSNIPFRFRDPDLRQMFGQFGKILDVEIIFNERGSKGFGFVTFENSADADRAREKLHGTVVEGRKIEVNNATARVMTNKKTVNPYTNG

B1: GUGAUCC (DNA:RNA)
RNA: GGGAGACCGGAAUUCAGAUUGUCCGUGAUCCUUAAAUCCCGUCGUAGCCACCA
DNA 1: CAATCTGAATTCCGGTCTCCC
DNA 2: TGGTGGCTACGACGGGATT
B2: AGGGUCU (DNA:RNA)
RNA: B1 RNA with G25A, U26G, A28G, C31U
DNA 1: CAATCTGAATTCCGGTCTCCC
DNA 2: TGGTGGCTACGACGGGATT
B3: GCUUGCA (DNA:RNA)
RNA: B1 RNA with U26C, G27U, A28U, U29G, C31A
DNA 1: CAATCTGAATTCCGGTCTCCC
DNA 2: TGGTGGCTACGACGGGATT
B4: GCUUGCU (DNA:RNA)
RNA: B1 RNA with U26C, G27U, A28U, U29G, C31U
DNA 1: CAATCTGAATTCCGGTCTCCC
DNA 2: TGGTGGCTACGACGGGATT
B5: CCGCUUG (DNA:RNA)
RNA: B1 RNA with G25C, U26C, A28C, C30U, C31G
DNA 1: CAATCTGAATTCCGGTCTCCC
DNA 2: TGGTGGCTACGACGGGATT
B6: CGCUUGC (DNA:RNA)
RNA: B1 RNA with G25C, U26G, G27C, A28U, C30G
DNA 1: CAATCTGAATTCCGGTCTCCC
DNA 2: TGGTGGCTACGACGGGATT
B7: CGUUGCA (DNA:RNA)
RNA: B1 RNA with G25C, U26G, G27U, A28U, U29G, C31A
DNA 1: CAATCTGAATTCCGGTCTCCC
DNA 2: TGGTGGCTACGACGGGATT
B8: GCUUAAA (DNA:RNA)
RNA: B1 RNA with U26C, G27U, A28U, U29A, C30A, C31A
DNA 1: CAATCTGAATTCCGGTCTCCC
DNA 2: TGGTGGCTACGACGGGATT
B9: GUCCGCU (DNA:RNA)
RNA: B1 RNA with G27C, A28C, U29G, C31U
DNA 1: CAATCTGAATTCCGGTCTCCC
DNA 2: TGGTGGCTACGACGGGATT
B10: GCUUUGC (DNA:RNA)
RNA: B1 RNA with U26C, G27U, A28U, C30G
DNA 1: CAATCTGAATTCCGGTCTCCC
DNA 2: TGGTGGCTACGACGGGATT
B11: GCUUGCG (DNA:RNA)
RNA: B1 RNA with U26C, G27U, A28U, U29G, C31G
DNA 1: CAATCTGAATTCCGGTCTCCC
DNA 2: TGGTGGCTACGACGGGATT
B12: UAAGGUC (DNA:RNA)
RNA: B1 RNA with G25U, U26A, G27A, A28G, U29G, C30U
DNA 1: CAATCTGAATTCCGGTCTCCC
DNA 2: TGGTGGCTACGACGGGATT
B13: UACUCGA (DNA:RNA)
RNA: GGGAGACCGGAAUUCAGAUUGUCCUACUCGAUUAAAUCCCGUCGUAGCCACCA
DNA 1: CAATCTGAATTCCGGTCTCCC
DNA 2: TGGTGGCTACGACGGGATT
B14: AUACUGG (DNA:RNA)
RNA: B1 RNA with G25A, G27A, A28C, C30G, C31G
DNA 1: CAATCTGAATTCCGGTCTCCC
DNA 2: TGGTGGCTACGACGGGATT
B15: GUUACCU (DNA:RNA)
RNA: B1 RNA with G27U, U29C, C31U
DNA 1: CAATCTGAATTCCGGTCTCCC
DNA 2: TGGTGGCTACGACGGGATT
B16: CCCUACU (DNA:RNA)
RNA: B13 RNA with U25C, A26C, C29A, G30C, A31U
DNA 1: CAATCTGAATTCCGGTCTCCC
DNA 2: TGGTGGCTACGACGGGATT
B17: UGGGUCC (DNA:RNA)
RNA: B1 RNA with G25U, U26G, A28G
DNA 1: CAATCTGAATTCCGGTCTCCC
DNA 2: TGGTGGCTACGACGGGATT
B18: UGGGACC (DNA:RNA)
RNA: B1 RNA with G25U, U26G, A28G, U29A
DNA 1: CAATCTGAATTCCGGTCTCCC
DNA 2: TGGTGGCTACGACGGGATT
B19: CUGGUCC (DNA:RNA)
RNA: B1 RNA with G25C, A28G
DNA 1: CAATCTGAATTCCGGTCTCCC
DNA 2: TGGTGGCTACGACGGGATT
B20: UGGUCCG (DNA:RNA)
RNA: B13 RNA with A26G, C27G, G30C, A31G
DNA 1: CAATCTGAATTCCGGTCTCCC
DNA 2: TGGTGGCTACGACGGGATT
B21: UGGGUCG (DNA:RNA)
RNA: B1 RNA with G25U, U26G, A28G, C31G
DNA 1: CAATCTGAATTCCGGTCTCCC
DNA 2: TGGTGGCTACGACGGGATT
B22: UGGGUCA (DNA:RNA)
RNA: B1 RNA with G25U, U26G, A28G, C31A
DNA 1: CAATCTGAATTCCGGTCTCCC
DNA 2: TGGTGGCTACGACGGGATT

Each binder was assayed against T1, RBFOX1 RRM (assay: EMSA; HiTS-Eq, 1 nM pool, 10 min; buffer printed only for the single-RNA assays: 10 mM Tris pH 7.5, 150 mM NaCl, 3.4 mM EDTA, 0.001% NP-40, 30 C). Details: tags: His6 N-terminal (pET28a); label: 5' 32P.
Method in brief: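 Purified RbFox RRM (wild type or mutant) was equilibrated for 10 min in 50 µL with 1 nM of a 5′-radiolabelled pool of RNA with 7 randomized nucleotides, its flanks annealed to DNA oligonucleotides, across increasing protein concentrations. Free RNA was separated by 8% native PAGE, excised, reverse-transcribed, PCR-barcoded and sequenced on an Illumina HiSeq 2500. Relative association constants came from read-count changes of each variant against the control reaction, normalised to the cognate motif.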
B1 was tested, and the binding signal was 0.0187 KA relative to UGCAUGU.
For B2, the binding signal was 0.0254 KA relative to UGCAUGU.
With B3 the binding signal was 0.0329 KA relative to UGCAUGU.
In the case of B4, the binding signal is reported as 0.0354 KA relative to UGCAUGU.
With B5 the binding signal was 0.0253 KA relative to UGCAUGU.
In the case of B6, the binding signal is reported as 0.032 KA relative to UGCAUGU.
For B7, the binding signal was 0.0228 KA relative to UGCAUGU.
B8 was tested, and the binding signal was 0.00504 KA relative to UGCAUGU.
B9 was tested, and the binding signal was 0.0113 KA relative to UGCAUGU.
With B10 the binding signal was 0.0232 KA relative to UGCAUGU.
In the case of B11, the binding signal is reported as 0.0193 KA relative to UGCAUGU.
In the case of B12, the binding signal is reported as 0.0168 KA relative to UGCAUGU.
B13 was tested, and the binding signal was 0.0112 KA relative to UGCAUGU.
For B14, the binding signal was 0.00795 KA relative to UGCAUGU.
B15 was tested, and the binding signal was 0.00787 KA relative to UGCAUGU.
In the case of B16, the binding signal is reported as 0.00609 KA relative to UGCAUGU.
For B17, the binding signal was 0.0332 KA relative to UGCAUGU.
In the case of B18, the binding signal is reported as 0.0142 KA relative to UGCAUGU.
With B19 the binding signal was 0.0227 KA relative to UGCAUGU.
For B20, the binding signal was 0.017 KA relative to UGCAUGU.
With B21 the binding signal was 0.0407 KA relative to UGCAUGU.
For B22, the binding signal was 0.0232 KA relative to UGCAUGU.
